Shown are actives, neighbours in structure and some others; about 3.5% of the full set was active somewhere.
MITF inh: blocks human microphthalmia-associated transcription factor | 650,000 compounds, 0.91% hits | O75030 | inhibition, % at 2.6 µM | AID 1259374 | AlphaScreen MITF homodimerization, bead proximity signal; in the data active means inhibition above about 50%
FBW7 act: activators of human E3 ligase FBW7; normalized activity (activation), % at 26.1 µM; 650,000 compounds, 0.13% hits; AlphaScreen FBW7–phospho-cyclin E peptide binding, activator screen; AID 1259310; in the data active means normalized activity above about 1.9%;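 further: purified mutant Fbw7 with reduced substrate affinity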
TEAD-YAP block: TEAD-YAP interaction inhibition | 640,000 compounds, 1.4% hits | HEK-TIYL cells, TEAD-Gal4/YAP UAS-luciferase luminescence | inhibition, % at 9.12 µM; in the data active means inhibition above about 32%
GPR151 ag: activators of human GPR151; activation, % at 11.2 µM; 650,000 compounds, 1% hits; PathHunter beta-arrestin GPR151 cells, luminescence; Q8TDV0; in the data active means activation above about 4.9%
Target sequence (Q8TDV0 whole entry, looked up): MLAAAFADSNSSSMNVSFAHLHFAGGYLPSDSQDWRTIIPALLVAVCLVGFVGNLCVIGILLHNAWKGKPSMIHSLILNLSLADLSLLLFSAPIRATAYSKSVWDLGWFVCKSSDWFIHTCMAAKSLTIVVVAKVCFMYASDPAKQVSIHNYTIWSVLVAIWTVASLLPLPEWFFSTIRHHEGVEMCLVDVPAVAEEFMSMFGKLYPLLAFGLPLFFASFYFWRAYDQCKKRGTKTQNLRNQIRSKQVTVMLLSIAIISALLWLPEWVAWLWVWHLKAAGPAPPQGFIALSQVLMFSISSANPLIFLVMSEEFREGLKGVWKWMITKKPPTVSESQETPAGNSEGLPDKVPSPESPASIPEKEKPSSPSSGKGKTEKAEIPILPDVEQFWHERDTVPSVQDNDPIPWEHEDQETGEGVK
MITF inh conf: human MITF inhibition, confirmation. shares compounds with MITF inh. AlphaScreen MITF homodimerization, biotin/His-MITF beads. inhibition, % at 2.6 µM. 4,700 compounds, 16% hits. AID 1259372;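 active means inhibition above a cutoff derived from the DMSO control wells, cut at about 28% in these data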;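 further: inhibitors lower the bead chemiluminescence by keeping MITF from dimerizing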
AS interf DR: AlphaScreen optical interference, dose response counter-screen | IC50, µM | 480 compounds, 6% hits | shares compounds with MITF inh | AlphaScreen optical interference counterscreen, cell-free | AID 1259373; call rule not given here
AlphaScreen intf2: optically interferes with AlphaScreen signal; inhibition, % at 2.6 µM; AID 1259376; shares compounds with MITF inh; 4,700 compounds, 7.6% hits; LysRS AlphaScreen counterscreen, signal interference, triplicate;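 active means inhibition above a cutoff derived from the DMSO control wells, cut at about 30% in these data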
Of the large screens only hits and unclear results are named; the others gave an inactive call (follow-up assays come after a bar, where shown).

COc1cccc(CC2(CO)CCN(CC(O)CO)CC2)c1 (stereo not drawn)	none
N#Cc1cc2c(nc1SCC(=O)N1CCCCC1)CCC2	none
COc1cc2c(cc1OC)CN(CC(O)c1ccccc1)CC2 (stereo not drawn)	MITF inh 50.6 | MITF inh conf inactive | AlphaScreen intf2 inactive
Cc1cc(NC(=O)COC(=O)c2ccc(NC(N)=O)cc2)ccc1Br	MITF inh 52 | MITF inh conf inactive | AlphaScreen intf2 inactive
O=C(NCCNC(=O)c1ccn[nH]1)c1ccn[nH]1	none
O=C1CCCN1CCCNc1nc(Nc2ccc(C(F)(F)F)cc2)nc2c1ncn2-c1ccsc1	none
CC(CCn1cccn1)NC(=O)c1cc(COc2ccc3ncccc3c2)on1 (stereo not drawn)	none
CC(=O)c1ccc(NC(=O)CSc2nnc(-c3ccncc3)n2CCCN(C)C)cc1	MITF inh 71 | MITF inh conf inactive | AlphaScreen intf2 inactive
CN1CCN(c2nc3c(c(=O)n(Cc4ccccc4)c(=O)n3C)n2C)CC1	none
O=C(CNCc1ccccn1)NCc1ccc(Cl)cc1	MITF inh 74 | MITF inh conf 31 | AlphaScreen intf2 100
Cc1ccc2c(c1)sc(=NC(=O)c1ccc(S(=O)(=O)N3CCCCCC3)cc1)n2C	none
Cn1c(Nc2nc(NCc3nc4ccccc4[nH]3)c3ncn(-c4ccsc4)c3n2)nc2ccccc21	none
CCOc1ccc(CN2CCCC(C(=O)N3CCCC3)C2)cc1 (stereo not drawn)	MITF inh 68 | MITF inh conf inactive | AlphaScreen intf2 inactive
CN(CCC#N)C(=O)COC(=O)c1c2c(nc3ccccc13)/C(=C/c1ccco1)CC2	MITF inh 73 | MITF inh conf 80 | AS interf DR inactive | AlphaScreen intf2 inactive
COc1cccc(CN2CCN(Cc3cccc(F)c3)CC2)c1OC	MITF inh 66 | MITF inh conf inactive | AlphaScreen intf2 inactive
CCOC(=O)/C(C#N)=C/c1ccc(OC(=O)c2ccccn2)cc1	MITF inh 61 | MITF inh conf inactive | AlphaScreen intf2 54
OC(CNc1ccccc1)Cn1ccc2ccccc21 (stereo not drawn)	MITF inh 52.4 | MITF inh conf inactive | AlphaScreen intf2 inactive
O=C(CNCCN1CCOCC1)Nc1sc2c(c1C(=O)c1ccccc1)CCCC2	MITF inh 74 | MITF inh conf inactive | AlphaScreen intf2 inactive
Cc1c(NC(=S)NC(=O)/C=C/c2ccco2)cccc1C(=O)O	MITF inh 67.3 | MITF inh conf 60.3 | AS interf DR inactive | AlphaScreen intf2 inactive
COc1ccc(-c2cc3ccccc3n2CC(O)CNCc2ccco2)cc1 (stereo not drawn)	MITF inh 71 | MITF inh conf inactive | AlphaScreen intf2 inactive
COc1ccccc1COCC(O)CNCCCN(C)C (stereo not drawn)	MITF inh 56.1 | MITF inh conf inactive | AlphaScreen intf2 inactive
CCCOc1ccc(C2Nc3ccccc3C(=O)N2c2ccc(Cl)c(Cl)c2)cc1 (stereo not drawn)	none
COc1cc(OC)c(OC)cc1CN1CCN(CC2CC=CCC2)CC1 (stereo not drawn)	MITF inh 51 | MITF inh conf inactive | AlphaScreen intf2 inactive
O=C(Cc1ccccc1)Nc1ccc(N2CCOCC2)cc1N1CCOCC1	none
CC(C)[C@H]1NC(=O)[C@H]2CN(C(=O)OCc3ccccc3)CCN2C1=O	none
COc1ccc(-c2nc3s/c(=C\c4ccccc4F)c(=O)n3n2)cc1	none
COc1cc(CN2CCN(Cc3ccc(Cl)cc3)CC2)cc(OC)c1OC	MITF inh 78 | MITF inh conf inactive | AlphaScreen intf2 inactive
C=CCc1cccc(C)c1OCCN1CCOCC1	MITF inh 86 | MITF inh conf inactive | AlphaScreen intf2 inactive
O=C(CCN=C1NS(=O)(=O)c2ccccc21)OCC(=O)c1ccc[nH]1	none
Cc1[nH]nc2ccc(Nc3nccc(-c4cncc(N5CCOCC5)c4)n3)cc12	TEAD-YAP block 77
Clc1ccccc1CN1CCN(c2ccccn2)CC1	none
COc1cc(OC)cc(C(=O)N2CCN(Cc3ccccc3Cl)CC2)c1	MITF inh 60 | MITF inh conf inactive | AlphaScreen intf2 inactive
N=c1oc2c(Cl)cc(Cl)cc2cc1C(N)=O	none
CC(C)NC(=O)c1cnc(N2CCN(c3ccccn3)CC2)c2ccccc12	none
Cc1ccccc1C(OCC(O)CNCc1ccccn1)c1ccccc1 (stereo not drawn)	MITF inh 51 | MITF inh conf inactive | AlphaScreen intf2 33
O=C(Cn1nc(-c2ccoc2)oc1=O)N1CCCCCC1	none

Source: PubChem
